Laboratory results published in PubChem BioAssay (EPA / NIEHS).
Results filed as inconclusive are left out. The source made the active and inactive calls. The calls were made as follows, unless noted: active = hit-call score of the fitted dose curve at least 0.9, where 1 is the maximum; inactive = score below 0.9.

Assays:
[1] = target: Nuclear respiratory factor 1 (Homo sapiens) (UniProt Q16656); test: ATG_NRF1_CIS: Attagene CIS-FACTORIAL HepG2 Assay for human Nuclear Respiratory Factor 1 (NRF1) Orphan Gene (AID 2282987); settings: HepG2 NRF1 cis-element reporter, Attagene multiplex; actives raise or lower the signal
Outline: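 HepG2 cells transiently transfected with multiple cis-regulated reporter units, exposed 24 h. Reporter mRNAs measured by RT-PCR, fluorescent labelling, HpaI digestion and capillary electrophoresis; bidirectional fitting against DMSO.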

[2] = ATG_NFI_CIS: Attagene CIS-FACTORIAL HepG2 Assay for human Nuclear Factor I (NFI) (AID 2282989); settings: HepG2 cis-regulatory reporter, NFI response element transcription; actives raise or lower the signal
Outline: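 Read-out: reporter mRNA via RT-PCR plus capillary electrophoresis with fluorescence detection. Transiently transfected HepG2 (endogenous TF activity on cis promoters), 24 h compound exposure; gain or loss of signal fitted against DMSO.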

[3] = target: Myc proto-oncogene protein (Homo sapiens) (UniProt P01106); test: ATG_Myc_CIS: Attagene CIS-FACTORIAL HepG2 Assay for human Myelocytomatosis (Myc) Proto-Oncogene Transcription Factor (AID 2282990); settings: HepG2, Attagene cis-reporter transcription factor activity; actives raise or lower the signal
Outline: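 Cells of the HepG2 human liver line bear multiple cis-driven reporter transcription units. Reporter mRNA after 24 h exposure is reverse-transcribed, amplified, labelled and resolved by capillary electrophoresis, with gain- or loss-of-signal fitting relative to DMSO.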

[4] = ATG_NF_kB_CIS: Attagene CIS-FACTORIAL HepG2 Assay for human Nuclear Factor Kappa B (NF-kB) (AID 2282991); settings: HepG2 Attagene cis-factorial NF-kB reporter mRNA; actives raise or lower the signal
Outline: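 HepG2 cells transfected with cis-promoter-driven reporter units, so endogenous transcription factor activity is measured. Reporter mRNA quantified 24 h after dosing by RT-PCR and capillary electrophoresis, with bidirectional fitting against DMSO.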

[5] = ATG_NRF2_ARE_CIS: Attagene CIS-FACTORIAL HepG2 Assay for human Nuclear Factor Erythroid 2 Related Factor 2 (NFR2) response to Antioxidant Response Elements (ARE) (AID 2282992); settings: HepG2 Attagene ARE/NRF2 reporter, transcription factor activity; actives raise or lower the signal;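 as to AC50: reporter mRNA level measured by RT-PCR and capillary electrophoresis fluorescence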
Outline: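 Readout: reporter mRNA quantified by RT-PCR plus FAM-labelled primer extension, HpaI digestion and capillary electrophoresis, 24 h after dosing transfected HepG2 cells. Gain or loss of signal is fitted bidirectionally against DMSO baseline.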

[6] = target: Cellular tumor antigen p53 (Homo sapiens) (UniProt P04637); test: ATG_p53_CIS: Attagene CIS-FACTORIAL HepG2 Assay for human p53 Transcription Factor (AID 2282994); settings: HepG2 p53 cis-element reporter, Attagene mRNA; actives raise or lower the signal
Outline: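 Read-out: reporter mRNA by RT-PCR plus capillary electrophoresis with fluorescence detection. Human HepG2 liver cells carried transfected multi-reporter cis-element constructs, dosed 24 h. Gain or loss of signal fitted bidirectionally against DMSO control.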

[7] = BSK_3C_TissueFactor: BioMAP Diversity Plus: 3C Assay for Tissue Factor Biomarker Activity (AID 2282997); settings: BioMAP 3C HUVEC, tissue factor biomarker readout; actives raise or lower the signal
Outline: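 In this endothelial system, HUVEC are treated for 24 h and Tissue Factor is assessed by ELISA, normalised to DMSO.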

[8] = BSK_3C_VCAM1: BioMAP Diversity Plus: 3C Assay for Vascular cell adhesion molecule 1 (VCAM1) Biomarker Activity (AID 2282999); settings: BioMAP 3C HUVEC, VCAM1 ELISA, cytokine-stimulated; actives raise or lower the signal
Outline: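 Activity fitted in both directions relative to DMSO, with ELISA measurement of the surface marker on primary HUVEC (3C) at 24 h post-treatment; parallel SRB staining (0.1% SRB, TCA-fixed, 560 nm) flagged overt cytotoxicity.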

[9] = BSK_4H_Eotaxin3: BioMAP Diversity Plus: 4H Assay for Eotaxin 3 Biomarker Activity (AID 2283000); settings: primary human endothelial cells (HUVEC); actives raise or lower the signal
Outline: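 ELISA quantitation of CCL26 (Eotaxin-3) protein from chemically dosed human vascular endothelial cells at 24 h; increases and decreases both scored relative to DMSO-treated baseline.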

[10] = target: human Peroxisome Proliferator-activated Receptor delta (PPARd), PPARD (gene 5467) (UniProt Q03181); test: ATG_PPARd_TRANS: Attagene TRANS-FACTORIAL HepG2 Assay for human Peroxisome Proliferator-activated Receptor delta (PPARd) (AID 2283002; active = hit-call score of the fitted dose curve at least 0.9, where 1 is the maximum)
Outline: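 Cell-based TRANS reporter: HepG2, transient MRTU transfection, 24 h exposure. Readout = reporter mRNA (RT-PCR/CE, 6-FAM). Gain-of-signal fit vs DMSO control.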

[11] = read-out: Intercellular Adhesion Molecule 1 (ICAM1), ICAM1 (gene 3383); test: BSK_3C_ICAM1: BioMAP Diversity Plus: 3C Assay for Intercellular Adhesion Molecule 1 (ICAM1) Biomarker Activity (AID 2283003); settings: primary human endothelial cells (HUVEC); actives raise or lower the signal
Outline: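 ELISA read-out of ICAM-1; HUVEC (primary human), 3C system, 24 h post-dosing; bidirectional fit vs DMSO baseline.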

[12] = BSK_3C_uPAR: BioMAP Diversity Plus: 3C Assay for Urokinase-type plasminogen activator receptor (uPAR) Biomarker Activity (AID 2282998); settings: BioMAP 3C HUVEC, uPAR biomarker ELISA; actives raise or lower the signal
Outline: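 HUVEC primary cells; 24 h post-dose; uPAR by ELISA; gain or loss of signal fitted bidirectionally vs DMSO baseline.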

[13] = target: Peroxisome proliferator-activated receptor gamma (Homo sapiens) (UniProt P37231); test: ATG_PPARg_TRANS: Attagene TRANS-FACTORIAL HepG2 Assay for human Peroxisome Proliferator-activated Receptor-gamma (PPARg) (AID 2283007; active = hit-call score of the fitted dose curve at least 0.9, where 1 is the maximum)
Outline: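 HepG2 cells are transiently transfected with GAL4-UAS reporter units driven by chimeric NR-Gal4 fusions and dosed for 24 h. Reporter mRNA is quantified by RT-PCR, 6-FAM labelling, HpaI digestion and capillary electrophoresis. Induction is scored against DMSO.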

[14] = target: Nuclear receptor subfamily 1 group I member 2 (Homo sapiens) (UniProt O75469); test: ATG_PXR_TRANS: Attagene TRANS-FACTORIAL HepG2 Assay for human Pregnane X Receptor (PXR) (AID 2283008; active = hit-call score of the fitted dose curve at least 0.9, where 1 is the maximum)
Outline: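 Trans-factorial format: exogenous NR-Gal4 fusion activity, not endogenous factor, in transfected human HepG2 liver cells. After 24 h dosing, RNA isolated, reverse-transcribed, amplified and resolved by capillary electrophoresis; induction scored versus DMSO.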

[15] = target: human Peroxisome Proliferator-activated Receptor alpha (PPARa), PPARA (gene 5465) (UniProt Q07869); test: ATG_PPARa_TRANS: Attagene TRANS-FACTORIAL HepG2 Assay for human Peroxisome Proliferator-activated Receptor alpha (PPARa) (AID 2283001; active = hit-call score of the fitted dose curve at least 0.9, where 1 is the maximum)
Outline: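 Transfected HepG2 cells treated with test chemical for 24 h. RNA isolated, reverse-transcribed with oligo(dT), PCR-amplified, FAM-labelled and HpaI-digested. Fragments sized by capillary electrophoresis; gain-of-signal fit relative to DMSO.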

[16] = BSK_3C_Proliferation: Cell Proliferation Assessment in the BioMAP Diversity Plus: 3C Assay (AID 2283006); settings: primary human endothelial cells (HUVEC);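 as to AC50: potency may reflect either rise or fall in cell number versus DMSO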
Outline: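 HUVEC, sub-confluent; 48 h chemical exposure; 10% TCA fix, 0.1% SRB stain, A560 total protein. Gain or loss of signal fitted both directions vs DMSO control.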

[17] = ATG_Oct_MLP_CIS: Attagene CIS-FACTORIAL HepG2 Assay for human Octamer-Binding Transcription Factor (Oct) (AID 2282993); settings: HepG2 Attagene cis-factorial Oct reporter, mRNA; actives raise or lower the signal
Outline: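 Read-out: reporter mRNA via RT-PCR plus capillary electrophoresis of 6-FAM-labelled fragments. Transiently transfected HepG2, 24 h exposure, endogenous TF activity on cis elements. Gain or loss of signal fitted relative to DMSO.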

[18] = target: human Retinoic Acid Receptor beta (RARb), RARB (gene 5915) (UniProt P10826); test: ATG_RARb_TRANS: Attagene TRANS-FACTORIAL HepG2 Assay for human Retinoic Acid Receptor beta (AID 2283004; active = hit-call score of the fitted dose curve at least 0.9, where 1 is the maximum)
Outline: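 Fluorescent capillary-electrophoresis detection of GAL4-UAS reporter mRNA defines the endpoint, with induction over DMSO-treated wells scored as activity. Transiently transfected human hepatoma HepG2 cells expressing exogenous NR–Gal4 proteins are exposed to test chemicals for 24 h.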

[19] = target: Retinoic acid receptor alpha (Homo sapiens) (UniProt P10276); test: ATG_RARa_TRANS: Attagene TRANS-FACTORIAL HepG2 Assay for human Retinoic Acid Receptor alpha (RARa) (AID 2283005; active = hit-call score of the fitted dose curve at least 0.9, where 1 is the maximum)
Outline: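 Reporter transcripts, measured by RT-PCR with fluorescent labeling and capillary electrophoresis after 24 h dosing, reflect activity of an exogenous human RARa–GAL4 fusion in transiently transfected HepG2. Fitted for increase relative to DMSO.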

[20] = target: human RAR-related Orphan Receptor beta (RORb), RORB (gene 6096) (UniProt Q92753); test: ATG_RORb_TRANS: Attagene TRANS-FACTORIAL HepG2 Assay for human RAR-related Orphan Receptor beta (RORb) (AID 2283010; active = hit-call score of the fitted dose curve at least 0.9, where 1 is the maximum)
Outline: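 HepG2, transient MRTU transfection (GAL4-UAS reporters, exogenous NR-Gal4 chimeras); 24 h compound exposure; total RNA → RT-PCR → 6-FAM primer extension → HpaI digest → CE fluorescence. Positive direction vs DMSO baseline.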

Measured: AC50

Chain of Nuclear respiratory factor 1 (Homo sapiens) (Q16656 whole entry, looked up): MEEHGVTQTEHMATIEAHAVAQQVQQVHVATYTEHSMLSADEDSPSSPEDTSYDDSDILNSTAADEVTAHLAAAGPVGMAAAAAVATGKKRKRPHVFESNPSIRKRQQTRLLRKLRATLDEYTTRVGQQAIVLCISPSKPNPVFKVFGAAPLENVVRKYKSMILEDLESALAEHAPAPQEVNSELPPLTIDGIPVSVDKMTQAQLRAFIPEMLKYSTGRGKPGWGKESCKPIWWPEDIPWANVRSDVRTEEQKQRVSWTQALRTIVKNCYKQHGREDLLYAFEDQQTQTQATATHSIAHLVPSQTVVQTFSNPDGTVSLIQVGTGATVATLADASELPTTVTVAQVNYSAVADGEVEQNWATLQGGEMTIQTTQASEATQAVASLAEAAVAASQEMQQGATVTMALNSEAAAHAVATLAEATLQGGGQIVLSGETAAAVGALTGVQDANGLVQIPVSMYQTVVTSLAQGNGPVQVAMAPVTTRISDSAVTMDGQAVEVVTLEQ
Chain of Peroxisome proliferator-activated receptor gamma (Homo sapiens) (P37231 whole entry, looked up, the tested form may be a part): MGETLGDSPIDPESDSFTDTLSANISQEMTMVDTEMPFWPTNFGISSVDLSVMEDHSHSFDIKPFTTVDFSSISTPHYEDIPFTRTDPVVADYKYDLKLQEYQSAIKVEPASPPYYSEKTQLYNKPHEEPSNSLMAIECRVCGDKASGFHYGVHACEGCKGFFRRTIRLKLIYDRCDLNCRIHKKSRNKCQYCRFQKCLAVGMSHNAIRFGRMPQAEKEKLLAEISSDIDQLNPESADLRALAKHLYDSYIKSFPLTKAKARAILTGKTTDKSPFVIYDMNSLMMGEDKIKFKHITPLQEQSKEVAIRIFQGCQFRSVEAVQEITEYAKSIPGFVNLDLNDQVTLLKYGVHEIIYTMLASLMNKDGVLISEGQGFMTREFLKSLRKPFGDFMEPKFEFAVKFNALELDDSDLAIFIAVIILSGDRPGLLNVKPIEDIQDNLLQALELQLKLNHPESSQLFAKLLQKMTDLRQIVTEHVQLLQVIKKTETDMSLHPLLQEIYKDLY
Chain of human Peroxisome Proliferator-activated Receptor delta (PPARd), PPARD (gene 5467) (Q03181 whole entry, looked up): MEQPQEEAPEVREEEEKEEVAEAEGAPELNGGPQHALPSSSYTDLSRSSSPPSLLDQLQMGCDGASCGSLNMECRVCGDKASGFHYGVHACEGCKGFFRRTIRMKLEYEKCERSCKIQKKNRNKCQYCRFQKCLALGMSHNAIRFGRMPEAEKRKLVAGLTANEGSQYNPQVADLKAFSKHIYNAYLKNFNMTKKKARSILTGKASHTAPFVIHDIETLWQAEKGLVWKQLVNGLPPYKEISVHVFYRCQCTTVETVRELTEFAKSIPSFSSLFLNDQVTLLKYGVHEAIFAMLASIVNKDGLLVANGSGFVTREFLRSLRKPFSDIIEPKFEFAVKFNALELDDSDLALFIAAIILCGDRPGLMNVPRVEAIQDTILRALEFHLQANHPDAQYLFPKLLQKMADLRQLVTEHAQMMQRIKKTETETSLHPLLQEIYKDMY
Chain of Nuclear receptor subfamily 1 group I member 2 (Homo sapiens) (O75469 whole entry, looked up, the tested form may be a part): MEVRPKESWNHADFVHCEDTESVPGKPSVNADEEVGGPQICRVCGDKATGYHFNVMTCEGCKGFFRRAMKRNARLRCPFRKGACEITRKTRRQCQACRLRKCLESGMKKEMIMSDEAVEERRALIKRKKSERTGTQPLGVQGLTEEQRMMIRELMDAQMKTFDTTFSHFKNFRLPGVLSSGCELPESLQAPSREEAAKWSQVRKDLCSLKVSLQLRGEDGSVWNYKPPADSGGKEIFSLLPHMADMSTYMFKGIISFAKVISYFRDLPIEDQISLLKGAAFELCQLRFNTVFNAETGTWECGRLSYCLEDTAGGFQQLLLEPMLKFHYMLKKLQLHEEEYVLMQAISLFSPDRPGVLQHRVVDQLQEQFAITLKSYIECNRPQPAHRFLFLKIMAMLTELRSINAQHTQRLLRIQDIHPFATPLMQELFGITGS
Chain of Cellular tumor antigen p53 (Homo sapiens) (P04637 whole entry, looked up): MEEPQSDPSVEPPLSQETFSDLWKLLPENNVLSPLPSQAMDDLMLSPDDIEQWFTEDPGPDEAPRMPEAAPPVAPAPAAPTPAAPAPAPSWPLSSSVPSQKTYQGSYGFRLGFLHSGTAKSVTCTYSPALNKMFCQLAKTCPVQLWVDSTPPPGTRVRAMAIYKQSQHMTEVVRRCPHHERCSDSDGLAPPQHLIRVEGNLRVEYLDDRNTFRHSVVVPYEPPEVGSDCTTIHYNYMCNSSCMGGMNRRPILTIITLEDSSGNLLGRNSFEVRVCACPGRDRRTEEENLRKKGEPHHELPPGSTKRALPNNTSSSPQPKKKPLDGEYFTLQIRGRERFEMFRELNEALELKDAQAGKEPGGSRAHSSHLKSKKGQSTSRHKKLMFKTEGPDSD
Chain of Myc proto-oncogene protein (Homo sapiens) (P01106 whole entry, looked up): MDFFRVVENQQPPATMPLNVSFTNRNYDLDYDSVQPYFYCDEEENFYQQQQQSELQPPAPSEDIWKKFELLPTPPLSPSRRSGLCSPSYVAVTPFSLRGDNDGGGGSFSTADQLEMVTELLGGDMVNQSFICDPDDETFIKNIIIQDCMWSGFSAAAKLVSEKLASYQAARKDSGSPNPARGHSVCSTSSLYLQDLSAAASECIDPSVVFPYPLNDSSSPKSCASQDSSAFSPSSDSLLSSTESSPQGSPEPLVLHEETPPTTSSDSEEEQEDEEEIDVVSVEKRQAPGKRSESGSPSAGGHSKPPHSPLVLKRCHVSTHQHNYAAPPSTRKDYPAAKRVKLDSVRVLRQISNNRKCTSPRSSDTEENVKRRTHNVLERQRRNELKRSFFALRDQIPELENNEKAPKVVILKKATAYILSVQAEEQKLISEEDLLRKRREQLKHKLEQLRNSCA
Chain of human Peroxisome Proliferator-activated Receptor alpha (PPARa), PPARA (gene 5465) (Q07869 whole entry, looked up, the tested form may be a part): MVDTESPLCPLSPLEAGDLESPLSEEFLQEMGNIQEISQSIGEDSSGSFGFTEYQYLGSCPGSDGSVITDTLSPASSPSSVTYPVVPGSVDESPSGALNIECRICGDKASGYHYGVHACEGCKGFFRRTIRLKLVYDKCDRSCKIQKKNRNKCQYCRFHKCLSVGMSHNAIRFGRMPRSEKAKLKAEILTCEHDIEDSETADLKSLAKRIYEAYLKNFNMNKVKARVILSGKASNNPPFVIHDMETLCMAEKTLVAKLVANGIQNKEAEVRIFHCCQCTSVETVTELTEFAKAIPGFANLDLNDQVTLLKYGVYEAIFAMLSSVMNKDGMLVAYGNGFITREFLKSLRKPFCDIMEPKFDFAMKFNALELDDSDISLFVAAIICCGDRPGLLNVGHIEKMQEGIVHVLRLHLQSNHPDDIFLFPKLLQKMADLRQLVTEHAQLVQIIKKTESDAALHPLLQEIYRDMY
Chain of human RAR-related Orphan Receptor beta (RORb), RORB (gene 6096) (Q92753 whole entry, looked up, the tested form may be a part): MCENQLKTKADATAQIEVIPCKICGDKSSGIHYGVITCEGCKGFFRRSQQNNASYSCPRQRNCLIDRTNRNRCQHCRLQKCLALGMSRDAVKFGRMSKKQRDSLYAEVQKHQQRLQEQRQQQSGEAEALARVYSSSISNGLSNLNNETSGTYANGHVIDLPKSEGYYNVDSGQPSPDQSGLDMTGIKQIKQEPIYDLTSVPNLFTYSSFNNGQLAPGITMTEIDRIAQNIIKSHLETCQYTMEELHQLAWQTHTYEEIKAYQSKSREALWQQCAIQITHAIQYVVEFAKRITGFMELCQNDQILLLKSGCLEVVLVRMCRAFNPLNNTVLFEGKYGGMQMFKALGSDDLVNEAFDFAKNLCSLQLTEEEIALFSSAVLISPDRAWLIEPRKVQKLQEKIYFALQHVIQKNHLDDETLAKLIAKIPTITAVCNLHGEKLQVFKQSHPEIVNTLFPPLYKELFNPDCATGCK
Chain of Retinoic acid receptor alpha (Homo sapiens) (P10276 whole entry, looked up, the tested form may be a part): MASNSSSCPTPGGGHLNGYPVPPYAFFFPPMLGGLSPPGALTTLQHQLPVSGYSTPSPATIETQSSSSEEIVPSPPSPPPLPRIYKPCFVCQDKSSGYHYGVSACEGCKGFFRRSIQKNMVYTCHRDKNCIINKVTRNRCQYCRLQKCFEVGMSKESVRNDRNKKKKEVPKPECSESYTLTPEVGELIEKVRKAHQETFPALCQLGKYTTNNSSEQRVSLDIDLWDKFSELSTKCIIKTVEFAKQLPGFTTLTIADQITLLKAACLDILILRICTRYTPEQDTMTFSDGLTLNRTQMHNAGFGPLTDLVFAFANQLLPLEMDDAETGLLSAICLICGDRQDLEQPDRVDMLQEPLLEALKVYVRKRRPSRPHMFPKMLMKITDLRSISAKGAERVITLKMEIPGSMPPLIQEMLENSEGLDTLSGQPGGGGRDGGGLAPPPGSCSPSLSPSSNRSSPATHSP
Chain of human Retinoic Acid Receptor beta (RARb), RARB (gene 5915) (P10826 whole entry, looked up, the tested form may be a part): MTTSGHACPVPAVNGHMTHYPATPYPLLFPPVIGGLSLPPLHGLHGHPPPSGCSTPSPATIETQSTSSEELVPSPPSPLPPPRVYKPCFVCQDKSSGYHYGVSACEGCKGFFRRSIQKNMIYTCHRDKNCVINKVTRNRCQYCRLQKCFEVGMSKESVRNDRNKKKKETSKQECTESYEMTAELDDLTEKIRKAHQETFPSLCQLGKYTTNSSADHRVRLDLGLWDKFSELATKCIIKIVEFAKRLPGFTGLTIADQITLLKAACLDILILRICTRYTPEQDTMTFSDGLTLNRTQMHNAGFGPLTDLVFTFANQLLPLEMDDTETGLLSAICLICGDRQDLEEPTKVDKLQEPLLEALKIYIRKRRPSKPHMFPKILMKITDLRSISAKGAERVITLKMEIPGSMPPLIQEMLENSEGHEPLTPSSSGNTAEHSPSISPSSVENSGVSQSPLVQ

CCN(CC)N=O
inactive: [1] | [2] | [3] | [4] | [5] | [6] | [7] | [8] | [9] | [10] | [11]

ClC1=C(Cl)C2(Cl)C3C(Cl)C=CC3C1(Cl)C2(Cl)Cl (centres undefined)
inactive: [1] | [5] | [10] | [13] | [14]
active: [2] 186 µM | [3] 100 µM | [4] 100 µM | [6] 100 µM | [7] 26.9 µM | [12] 29.3 µM | [9] 29.9 µM | [11] 30.2 µM

Clc1ccc(C(c2ccc(Cl)cc2)C(Cl)Cl)cc1
active: [2] 60.5 µM | [3] 44.6 µM | [5] 51.1 µM | [7] 32.2 µM | [12] 14.1 µM | [8] 31.4 µM | [9] 28.7 µM | [11] 37.9 µM | [16] 15.3 µM | [14] 7.96 µM
inactive: [1] | [4] | [6] | [15] | [13]

c1ccc2c(c1)oc1ccccc12
not listed: [13] | [14] | [16] | [17] | [18] | [19] | [20]
inactive: all other assays above

CN(C)c1ccc(C(=O)c2ccc(N(C)C)cc2)cc1
active: [13] 6.44 µM
not listed: [6] | [10] | [12] | [16] | [18] | [19] | [20]
inactive: all other assays above

Cc1cccc(N)c1N
active: [5] 21.6 µM | [8] 16 µM
not listed: [6] | [10] | [12] | [16] | [17] | [20]
inactive: all other assays above

c1ccc(NNc2ccccc2)cc1
active: [5] 27.8 µM
not listed: [13] | [17] | [18] | [19]
inactive: all other assays above

CCN(CC)CCO
inactive: [1] | [2] | [3] | [4] | [5] | [6] | [7] | [8] | [9] | [10] | [11]

CC(C)(OOC(C)(C)c1ccccc1)c1ccccc1
inactive: [4] | [15] | [10] | [11] | [13]
active: [1] 63 µM | [2] 59.1 µM | [3] 77.6 µM | [5] 29.1 µM | [7] 29 µM | [12] 33.7 µM | [9] 29.9 µM | [14] 7.09 µM
